Results on 24 molecules are retold here after PubChem BioAssay.

As usually defined, the inhibition is the percentage by which the read-out fell short of the control.

For assay [1], the system named is TRPC4 beta (transient receptor potential cation channel C4), mouse. In words: TRPC4 cation channel opening, retest – cell-based, Fluo4 calcium, HEK293 TRPC4beta/mu-opioid, duplicates, 10 µM, confirmation (AID 2426;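 active = fluorescence ratio normalized to control raised more than 50% in primary screen plus both repeat runs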;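 also: percent rise of integrated ratio over buffer wells lacking compound which define 0%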). The conditions noted are these: Fluo4 calcium fluorescence, at 10 µM; stronger effect = higher value.
Assay [2] concerns transient receptor potential cation channel C4 beta (TRPC4), mouse. In words: TRPC4 cation channel opening, second retest – cell-based, second round, Fluo4, HEK293 TRPC4beta/mu-opioid, 1 µM, confirmation (AID 2461;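 active = primary screen active and over 50% activation in each of two duplicate runs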). The conditions noted are these: Fluo4 calcium fluorescence, at 1 µM; stronger effect = higher value.
Assay [3] concerns TRPC4 (transient receptor potential cation channel C4 beta), mouse. In words: potentiation of DAMGO EC20 TRPC4 response – cell-based, second round, Fluo-4, HEK293 TRPC4beta/mu-opioid, 1 µM, confirmation (AID 2554;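 active = primary screen hit whose fluorescence ratio, in both repeats, exceeds the weak agonist control mean by 3 SD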). The conditions noted are these: DAMGO EC20, Fluo-4 calcium flux, at 1 µM; stronger effect = higher value. On the technique in general: Calcium assays in cells follow changes in intracellular calcium, usually with a dye or a luminescent sensor.

Assay [4] concerns TRPC4 beta (transient receptor potential cation channel C4), mouse. In words: potentiation of DAMGO EC20 TRPC4 response – cell-based, Fluo-4, HEK293 TRPC4beta/mu-opioid, confirmation (AID 2555;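 active = primary screen hit whose calcium fluorescence ratio, in both repeats, exceeds the weak agonist control mean by 3 SD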). Conditions: DAMGO EC20, Fluo-4 calcium flux, at 10 µM; stronger effect = higher value.
For assay [5], the target named is Short transient receptor potential channel 4 (Mus musculus) (UniProt Q9QUQ5). In words: blockers of DAMGO-evoked TRPC4 calcium flux – cell-based, Fluo4, HEK293 TRPC4beta/mu-opioid, confirmation (AID 2636;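 active = calcium signal cut by more than 3 SD below the full-agonist control yet still positive, in both repeats and the earlier primary screen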). The conditions noted are these: at 10 µM; stronger effect = higher value.
Sequence of Short transient receptor potential channel 4 (Mus musculus) (Q9QUQ5 whole entry, looked up): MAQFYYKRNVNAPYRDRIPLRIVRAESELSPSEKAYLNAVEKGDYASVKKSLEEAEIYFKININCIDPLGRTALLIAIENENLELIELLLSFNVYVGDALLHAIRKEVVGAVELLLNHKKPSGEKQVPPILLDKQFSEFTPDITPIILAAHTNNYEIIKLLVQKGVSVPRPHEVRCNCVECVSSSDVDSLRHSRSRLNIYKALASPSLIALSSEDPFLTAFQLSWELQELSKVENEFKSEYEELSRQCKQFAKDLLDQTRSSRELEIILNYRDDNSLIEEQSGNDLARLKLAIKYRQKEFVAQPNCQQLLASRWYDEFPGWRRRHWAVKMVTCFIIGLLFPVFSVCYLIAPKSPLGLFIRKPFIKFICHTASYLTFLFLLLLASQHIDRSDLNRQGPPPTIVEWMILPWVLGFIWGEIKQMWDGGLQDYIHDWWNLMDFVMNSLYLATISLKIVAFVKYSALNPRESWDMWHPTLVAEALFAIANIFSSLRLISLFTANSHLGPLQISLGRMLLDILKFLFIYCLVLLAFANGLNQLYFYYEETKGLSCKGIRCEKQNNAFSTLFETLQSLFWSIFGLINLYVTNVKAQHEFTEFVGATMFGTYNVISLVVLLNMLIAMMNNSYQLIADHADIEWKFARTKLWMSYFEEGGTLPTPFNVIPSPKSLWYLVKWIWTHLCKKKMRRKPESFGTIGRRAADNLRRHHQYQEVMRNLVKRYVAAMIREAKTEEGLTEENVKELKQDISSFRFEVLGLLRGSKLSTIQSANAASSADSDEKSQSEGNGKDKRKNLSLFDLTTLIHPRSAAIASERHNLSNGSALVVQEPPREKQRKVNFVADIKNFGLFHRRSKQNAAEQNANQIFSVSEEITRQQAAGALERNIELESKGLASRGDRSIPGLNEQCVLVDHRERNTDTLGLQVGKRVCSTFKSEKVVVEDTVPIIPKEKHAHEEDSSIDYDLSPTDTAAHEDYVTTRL
Assay [6] shares this target. In words: blockers of DAMGO-evoked TRPC4 calcium flux – cell-based, second round, Fluo4, HEK293 TRPC4beta/mu-opioid, 1 µM, confirmation (AID 2637;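 active = calcium signal ratio cut to more than 3 SD under the fully stimulated control mean yet still positive, in both repeats and the primary screen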). The conditions noted are these: at 1 µM; stronger effect = higher value.
For assay [7] the target is unchanged. In words: block of DAMGO-driven TRPC4 calcium entry – cell-based, HEK293 TRPC4/mu-opioid, Fluo-4 calcium, dose response (AID 434942;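 active = primary screen inhibitor hit that blocks the TRPC4 channel at some tested dose, yielding a dose curve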).
Assay [8] addresses Short transient receptor potential channel 6 (Mus musculus) (UniProt Q61143). In words: TRPC6 blockade by TRPC4 inhibitor hits – cell-based, HEK293, membrane potential dye, duplicate, selectivity assay for TRPC4 inhibitor project, confirmation (AID 434948;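 active = active in primary screen and both duplicates, each dropping signal beyond three positive-control SD with fluorescence still positive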). The conditions noted are these: HEK293 TRPC6, membrane potential dye fluorescence, at 10 µM, stimulated with maximal-effect acetylcholine; stronger effect = higher value.

For assay [9] the target is unchanged. In words: TRPC6 opening by TRPC4 activator hits – cell-based, HEK293, membrane potential dye, duplicate, selectivity assay for TRPC4 activator project, confirmation (AID 434950;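 active = membrane potential signal rise above negative control mean plus 3 SD in both duplicates, also active in the earlier TRPC4 screen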;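 as to activation: 0% = buffer only wells and 100% = acetylcholine maximal-effect wells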). The conditions noted are these: HEK293 TRPC6, membrane potential fluorescence, at 10 µM; activation: stronger effect = higher value; outcome: activation.
Assay [10] shares this target. In words: positive modulators of mouse TRPC6 channel – HEK293 cells, membrane potential dye, duplicate, selectivity assay for TRPC4 potentiator project, confirmation (AID 434952;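 active = compound raising the membrane signal above positive-control mean plus 3 SD in both repeats, and a primary screen hit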). The conditions noted are these: HEK293 TRPC6, membrane potential dye fluorescence, at 10 µM, maximal acetylcholine added after compound; stronger effect = higher value.
Assay [11] concerns the target Short transient receptor potential channel 4 (Mus musculus) (UniProt Q9QUQ5). In words: calcium flux activators in TRPC4/5HT1a cells, counter-screen for TRPC4 activator project, cell-based, second counter screen, HEK293 TRPC4/5HT1a, Fluo-4 (AID 434977;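 active = calcium signal rise above buffer-control mean plus 5 SD in both duplicates, and also a hit in the primary screen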;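 also: plate controls were assay buffer for no effect and maximal serotonin response for full effect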). Conditions: Fluo-4 calcium flux, at 10 µM; stronger effect = higher value.
Assay [12] in a line: serotonin-gated TRPC4 signal block – cell-based, second counter screen, HEK293 TRPC4/5HT1a, Fluo-4, counter-screen for TRPC4 inhibitor project, confirmation (AID 434978;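 active = primary screen active whose calcium signal fell more than 3 SD beyond the full-serotonin control mean in both duplicate plates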;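 as to outcome: serotonin given first at submaximal then at maximal dose after compound preincubation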). The conditions noted are these: Fluo-4 calcium flux, at 10 µM, serotonin added to trigger calcium flux; stronger effect = higher value. In general terms: The purpose of a counterscreen is to sort out artefacts and off-target activity.

For assay [13], the system named is TRPC4 (mouse), co-expressed with 5HT1a in HEK293. In words: enhancement of serotonin-evoked TRPC4 response – cell-based, second counter screen, HEK293 TRPC4/5HT1a, Fluo-4, counter-screen for TRPC4 potentiator project, confirmation (AID 434979;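 active = signal rise over 3 SD above mean of control wells given weak agonist, in both repeats and first screen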). The conditions noted are these: Fluo-4 calcium flux, at 10 µM, serotonin added at its EC20 dose; stronger effect = higher value.
The nature of assay [14]: nonspecific calcium rise without TRPC4 – cell-based, HEK293 mu-opioid receptor line, counter-screen for TRPC4 activator project, confirmation (AID 449723;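 active = hit in primary screen, with calcium signal over 5 SD above buffer well mean in both duplicates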;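 also: counter screen cells carry the mu-opioid receptor alone and lack TRPC4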). The conditions noted are these: HEK293 mu-opioid cells, Fluo-4 calcium fluorescence, at 10 µM; stronger effect = higher value.
Assay [15] in a line: nonspecific potentiation of DAMGO calcium response – cell-based, HEK293 mu-opioid receptor line, counter-screen for TRPC4 allosteric potentiator project, confirmation (AID 449724;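 active = calcium signal rise more than 3 SD above the low-dose agonist control mean, in both duplicate plates and the primary screen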). The conditions noted are these: HEK293 mu-opioid receptor cells, Fluo-4 calcium flux, at 10 µM, compound added before EC20 DAMGO stimulus; stronger effect = higher value.
Assay [16] concerns the target Short transient receptor potential channel 4 (Mus musculus) (UniProt Q9QUQ5). In words: DAMGO-gated TRPC4 membrane potential modulation – cell-based, second specificity screen, HEK293 TRPC4/mu-opioid, selectivity assay for TRPC6 inhibitor project, confirmation (AID 2776;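 active = compounds whose fluorescence signal differed from control wells by over 3 SD, either direction, in both duplicate plates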). The conditions noted are these: HEK293 TRPC4/MOR, membrane potential dye fluorescence, at 10 µM, channel activated by saturating DAMGO dose; stronger effect = higher value.

Assay [17] relates to transient receptor potential cation channel C4 (TRPC4), mouse. In words: membrane potential change in TRPC4 cells – cell-based, HEK293 TRPC4/mu-opioid, membrane potential dye, selectivity assay for TRPC6 inhibitor project, confirmation (AID 2777;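 active = rise or fall in signal beyond 3 SD of buffer-only wells in both replicate plates, either sign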;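 also: integrated kinetic ratio of fluorescence range over baseline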). The conditions noted are these: membrane potential fluorescence, at 10 µM.
Assay [18] can be described thus: parental HEK293 depolarization signal interference – cell-based, second counter screen, counter-screen for TRPC6 inhibitor project, confirmation (AID 2779;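 active = membrane potential signal moving either way by over 3 SD of the maximum-effect control, in both duplicate plates, meaning non-specific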). The conditions noted are these: parental HEK293 membrane potential dye fluorescence; at 10 µM; maximal acetylcholine challenge after compound addition.
The target in assay [19] is Short transient receptor potential channel 6 (Mus musculus) (UniProt Q61143). In words: blockers of TRPC6 cation channel activity – HEK293 cells, membrane potential dye, duplicate, confirmation (AID 488960).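 As to inhibition: integrated fluorescence ratio of peak minus minimum over baseline after agonist.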 Conditions: ACh-evoked depolarization, at 10 µM; stronger effect = higher value.
Sequence of Short transient receptor potential channel 6 (Mus musculus) (Q61143 whole entry, looked up): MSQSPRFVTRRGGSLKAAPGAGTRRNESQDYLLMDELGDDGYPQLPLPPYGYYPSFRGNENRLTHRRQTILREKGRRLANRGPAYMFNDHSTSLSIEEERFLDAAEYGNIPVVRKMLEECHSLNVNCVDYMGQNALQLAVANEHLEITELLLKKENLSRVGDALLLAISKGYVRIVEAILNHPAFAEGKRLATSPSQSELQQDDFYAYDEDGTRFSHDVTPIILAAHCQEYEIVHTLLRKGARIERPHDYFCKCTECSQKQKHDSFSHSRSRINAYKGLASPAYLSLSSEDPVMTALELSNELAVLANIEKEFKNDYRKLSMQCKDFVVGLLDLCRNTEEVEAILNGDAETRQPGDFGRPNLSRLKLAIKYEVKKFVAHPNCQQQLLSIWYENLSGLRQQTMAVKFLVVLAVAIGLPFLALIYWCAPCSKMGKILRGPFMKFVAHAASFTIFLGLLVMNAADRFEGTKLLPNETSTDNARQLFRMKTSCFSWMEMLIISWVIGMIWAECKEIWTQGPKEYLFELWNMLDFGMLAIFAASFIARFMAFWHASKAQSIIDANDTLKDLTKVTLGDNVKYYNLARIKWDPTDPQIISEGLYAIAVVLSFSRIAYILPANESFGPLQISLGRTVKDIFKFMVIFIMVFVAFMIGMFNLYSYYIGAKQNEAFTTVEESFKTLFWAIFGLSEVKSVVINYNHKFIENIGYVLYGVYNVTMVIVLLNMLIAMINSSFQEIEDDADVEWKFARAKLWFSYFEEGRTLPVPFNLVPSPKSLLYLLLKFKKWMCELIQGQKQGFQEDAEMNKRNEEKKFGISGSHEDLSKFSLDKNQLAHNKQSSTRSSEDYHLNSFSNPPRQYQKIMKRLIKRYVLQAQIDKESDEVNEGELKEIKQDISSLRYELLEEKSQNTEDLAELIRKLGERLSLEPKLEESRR
Assay [20] has as its target Short transient receptor potential channel 4 (Mus musculus) (UniProt Q9QUQ5). In words: potentiation of DAMGO-evoked TRPC4 calcium signal – cell-based, HEK293 TRPC4/mu-opioid, Fluo-4 calcium, EC20 DAMGO, dose response (AID 434941;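 active = earlier screen potentiator hit that boosts the TRPC4 ion channel at some dose, with a dose response; inactive = no potentiation, no dose response, or not a prior hit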;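 also: calcium entry triggered by an EC20 dose of DAMGO at the co-expressed mu-opioid receptor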).

For part of these data: Potency and affinity values are given separately. This is one part of the list. Calls of active or inactive are those of the source.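 The calls were made as follows, unless noted: active = fluorescence ratio falls more than 5 SD below the full-stimulation control mean, in both duplicate runs; inactive = the rest.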

In the case of `CCOC(=O)c1c(NC(=O)COC(=O)Cc2c[nH]c3ccccc23)sc(C(=O)N(C)C)c1C`, the figures for the activation in assay [1], in assay [9] and in [11] were 194% (active), 46% (active) and 107% (active), respectively. In addition, the outcome in assay [2], in assay [5], in assay [6], in assay [7], in assay [8] and in assay [10] was inactive. The outcome in assay [12], in assay [14] and in assay [15] was inactive. In addition, the potentiation in assay [3] was 15% (active); in assay [4] it was 55% (active); in assay [13], 60% (active).

As for `Cn1c(O)c(/C=N/NC(=O)c2cc3ccccc3cc2O)c2ccccc21`, the activation in [1] is 81% (active); in assay [9], 524% (active); in [11], 59.2% (active); in [14], 82.4% (active); in [15], 879% (active). Further, the result in [2], in [3], in assay [5], in assay [6], in assay [7] and in assay [8] was inactive. For the same molecule, the result in [12] was inactive. The figures for the potentiation in assay [4] and in [13] were 27% (active) and 17.8% (active), respectively. Also, the potentiation, percent of control in assay [10] is 238% (active).

Consider `C=C(C)c1cccc(C(C)(C)NC(=O)NCCN(CC)CC)c1`, for which the result in assay [16] and in assay [18] was inactive. The activity change, negative = inhibition in assay [17] was 1.45% (active). The inhibition in assay [19] was 54.4% (active).

Regarding `CCOC(=O)N1CCN(C(=O)c2ccc3c(c2)N(Cc2ccc(C)cc2)CCS3)CC1`, the outcome in [16] and in [19] was inactive. For the same molecule, in assay [17], the activity change, negative = inhibition is 0.69% (active). For the same molecule, the signal change vs control in [18] was 307% (active).

Consider `Cn1c(=O)n(C)c2cc(C(=O)Nc3ccc4c(c3)OCO4)ccc21`, for which the call in [16], in assay [18] and in assay [19] was inactive. Further, the activity change, negative = inhibition in [17] is -23.4% (active).

With `COc1ccccc1C1SCCN1C(=O)c1ccc([N+](=O)[O-])cc1` (stereo not drawn), the result in assay [16], in [17], in [18] and in [19] was inactive.

In the case of `Cn1c(=NC(=O)c2cnccn2)sc2ccccc21`, the outcome in assay [16] and in assay [19] was inactive. Also, in [17], the activity change, negative = inhibition was -25.3% (active). Moreover, the signal change vs control in assay [18] was 24.5% (active).

With `C[C@H](NC(=O)OC(C)(C)C)c1nnc(SCC(=O)Nc2ccc(Br)cc2)o1`, the molecule was called inactive in assay [16], in [17], in assay [18] and in assay [19].

As to `CCOC(=O)N1CCC(O)(c2cc(C)c(C)cc2C)CC1`, the result in assay [16], in assay [17] and in assay [18] was inactive. Also, the inhibition in [19] is 55% (active).

As to `CCOC(=O)N1CCC(NC(=O)CN2C(=O)COc3ccc(C(C)(C)C)cc32)CC1`, the call in assay [16], in assay [17], in [18] and in assay [19] was inactive.

Regarding `CCCCCCCCCCOC(=O)C[N+](C)(C)CC1CCCCC1O` (stereo not drawn), the result in assay [16], in [18] and in assay [19] was inactive. The activity change, negative = inhibition in assay [17] was 7.58% (active).

As to `CN(C)c1ccc(C2N(C)C(=O)c3ccccc3N2C)cc1` (stereo not drawn), the result in assay [16], in assay [17] and in assay [19] was inactive. Further, in assay [18], the signal change vs control was 262% (active).

`CCCc1cc(=S)n2c([nH]c3ccccc32)c1C#N`: the molecule was called inactive in assay [16] and in [18]. Besides, the activity change, negative = inhibition in assay [17] is 33.6% (active). In addition, the inhibition in assay [19] was 51.5% (active).

In the case of `c1ccc(C2c3[nH]c4ccccc4c3CCN2Cc2cccn2-c2cccnc2)nc1` (stereo not drawn), the call in assay [16], in assay [18] and in [19] was inactive. Further, the activity change, negative = inhibition in [17] is -10.1% (active).

Consider `COc1ccc(CNC(=O)c2cc3c(=O)n4ccccc4nc3n(CC3CCCO3)c2=N)cc1` (stereo not drawn), for which the molecule was classed as inactive in assay [16] and in [19]. In addition, the activity change, negative = inhibition in assay [17] is -15.8% (active). In assay [18], the signal change vs control was 32% (active).

In the case of `CC1Cc2ccccc2N1C(=O)CSc1nc2c(c(=O)n(C)c(=O)n2C)n1Cc1ccccc1` (stereo not drawn), the activation in assay [1] was 320% (active); in assay [9], 37.5% (active); in assay [11], 85.8% (active). The result in [2], in assay [4], in [6], in [8], in [10] and in assay [14] was inactive. The outcome in assay [15] was inactive. In addition, the potentiation in assay [3] was 65% (active); in assay [13], 18.8% (active). Besides, the inhibition is 83% (active) in assay [5] and 11.2% (active) in assay [12].

For the molecule `COc1cc(/C=C2/SC(=S)N(Cc3ccccc3)C2=O)cc(Cl)c1O`, the activation is 144% (active) in [1]; 930% (active) in [9]; 156% (active) in assay [11]; 165% (active) in assay [14]; 1140% (active) in [15]. Further, the result in assay [2], in [5], in assay [6], in [7], in assay [8] and in [12] was inactive. Also, the outcome in assay [13] was inactive. In addition, the potentiation in assay [3] is 11% (active); in [4] it was 21% (active). For the same molecule, the potentiation, percent of control in assay [10] is 310% (active).

With `CCN(CC)c1ccc2cc(C(N)=O)/c(=N\NC(=O)c3ccncc3)oc2c1`, the inhibition in assay [16] is 70.5% (active). Besides, the activity change, negative = inhibition in assay [17] is 31.7% (active). The signal change vs control in assay [18] is -52% (active). Further, in assay [19], the outcome was inactive.

Turning to `OCCC1CN(Cc2ccc3nsnc3c2)CCN1C1CCCC1` (stereo not drawn), the molecule was called inactive in [16], in assay [17], in assay [18] and in assay [19].

As to `Cc1cc(NCc2ccccc2)nc2ccccc12`, the activation was 95% (active) in [1] and 5.93% (active) in assay [11]. Besides, the result in [2], in assay [3], in [4], in assay [5], in [6] and in assay [20] was inactive. Further, the result in assay [9], in assay [10], in [13], in [14] and in [15] was inactive. The inhibition was 53.5% (active) in [8] and 26.2% (active) in [12].

With `Nc1ccc(C(=O)N2CCN(S(=O)(=O)c3ccc(Cl)cc3)CC2)cc1[N+](=O)[O-]`, the inhibition in assay [19] was 72.5% (active).

For `CN1CCN(C(=O)N2c3ccccc3CCc3ccccc32)CC1`, the call in assay [19] was inactive.

With `COc1ccccc1C(CNC(=O)c1cccc(NS(=O)(=O)c2ccc(Br)cc2)c1)N(C)C` (stereo not drawn), the inhibition in assay [19] is 44% (active).

Turning to `Cc1cc(N2CCN(S(=O)(=O)c3ccc(C)c(C)c3)CC2)c2ccccc2n1`, the call in assay [19] was inactive.
